# Data published in PubChem BioAssay (NCATS).
# Values without a mark were called inactive. Inconclusive results are not listed. Where a call stands in place of a potency, no number is given. Activity calls are given as the source filed them. Unless noted, the call rests on the fitted dose curve; in most records, active means well fitted curve in the direction sought with a large enough effect; inconclusive means small, poorly fitted or top-dose-only effect, or another doubt; inactive means no such curve, though single readings can be large; an effect the other way counts as inactive or inconclusive.
# Experiments:
# [1] = target: Cytochrome P450 3A4 (Homo sapiens) (UniProt P08684); assay: qHTS Assay for Inhibitors and Substrates of Cytochrome P450 3A4 (AID 884); further: potency means the concentration at half of the fitted maximal effect; nearly all actives have a fitted effect of over 50% in size
# Chain of Cytochrome P450 3A4 (Homo sapiens) (P08684 whole entry, looked up): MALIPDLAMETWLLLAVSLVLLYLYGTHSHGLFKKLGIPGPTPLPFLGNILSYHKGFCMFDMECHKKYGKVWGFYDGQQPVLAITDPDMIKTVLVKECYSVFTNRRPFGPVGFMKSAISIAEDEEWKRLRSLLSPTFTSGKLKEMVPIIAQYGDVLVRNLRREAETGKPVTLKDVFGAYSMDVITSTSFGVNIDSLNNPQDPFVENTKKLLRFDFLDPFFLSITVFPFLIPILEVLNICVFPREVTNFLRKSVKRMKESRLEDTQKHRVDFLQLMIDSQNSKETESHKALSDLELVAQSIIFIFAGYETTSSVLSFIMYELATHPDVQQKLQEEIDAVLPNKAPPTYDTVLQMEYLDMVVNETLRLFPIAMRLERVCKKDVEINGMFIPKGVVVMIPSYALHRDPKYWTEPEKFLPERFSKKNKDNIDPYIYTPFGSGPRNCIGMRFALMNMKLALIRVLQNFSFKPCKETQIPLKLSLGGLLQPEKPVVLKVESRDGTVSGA
# In short: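 20 nM human CYP3A4 with 25 uM Luciferin-PPXE (at KM) in 200 mM KPO4, preincubated 10 min with compound; NADPH regeneration started a 60 min RT reaction. Luciferin detected by luminescence, normalized to 57 uM ketoconazole as full inhibition.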
# [2] = target: Cytochrome P450 3A4 (Homo sapiens) (UniProt P08684); assay: qHTS Assay for Activators of Cytochrome P450 3A4 (AID 885); further: nearly all actives have a fitted effect of over 65% in size
# In short: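 Steps: enzyme/substrate mix dispensed; compound added, 10 min RT; NADPH regeneration solution added, 60 min RT; luciferin detection buffer stops reaction; 20 min later luminescence measured.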
# [3] = target: Dual specificity protein kinase CLK4 (Homo sapiens) (UniProt Q9HAZ1); assay: qHTS Assay for Inhibitors of CDC-like Kinase 4 (Kinase-Glo Assay) (AID 1770); further: nearly all actives have a fitted effect of over 65% in size; further: potency means the concentration at half of the fitted maximal effect
# Chain of Dual specificity protein kinase CLK4 (Homo sapiens) (Q9HAZ1 whole entry, looked up): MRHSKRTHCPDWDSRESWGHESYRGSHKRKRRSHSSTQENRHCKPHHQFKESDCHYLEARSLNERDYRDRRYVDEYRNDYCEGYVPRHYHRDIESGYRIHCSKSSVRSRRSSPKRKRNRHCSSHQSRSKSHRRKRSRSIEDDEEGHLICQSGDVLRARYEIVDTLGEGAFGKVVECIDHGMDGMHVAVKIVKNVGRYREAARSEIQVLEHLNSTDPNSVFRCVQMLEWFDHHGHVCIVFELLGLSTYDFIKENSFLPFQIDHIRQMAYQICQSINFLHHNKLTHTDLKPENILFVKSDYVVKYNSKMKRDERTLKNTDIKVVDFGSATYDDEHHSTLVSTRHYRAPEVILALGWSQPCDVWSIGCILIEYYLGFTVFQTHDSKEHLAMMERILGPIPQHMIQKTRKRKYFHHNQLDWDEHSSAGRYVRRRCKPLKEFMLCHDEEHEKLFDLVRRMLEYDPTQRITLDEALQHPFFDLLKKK
# In short: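 Inhibition was judged from remaining ATP, measured by Ultra-Glo luciferase bioluminescence after Clk4 (25 nM) had acted on RS peptide at 1 uM ATP for 4.5 hours, room temperature.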
# [4] = target: 3',5'-cyclic-AMP phosphodiesterase 4B (Homo sapiens) (UniProt Q07343); assay: qHTS Assay for Inhibitors of PDE-IV (AID 607; active means well fitted activation curve with a large enough effect in the main read-out, with a control signal flat, not every such curve was filed as active)
# Chain of 3',5'-cyclic-AMP phosphodiesterase 4B (Homo sapiens) (Q07343 whole entry, looked up): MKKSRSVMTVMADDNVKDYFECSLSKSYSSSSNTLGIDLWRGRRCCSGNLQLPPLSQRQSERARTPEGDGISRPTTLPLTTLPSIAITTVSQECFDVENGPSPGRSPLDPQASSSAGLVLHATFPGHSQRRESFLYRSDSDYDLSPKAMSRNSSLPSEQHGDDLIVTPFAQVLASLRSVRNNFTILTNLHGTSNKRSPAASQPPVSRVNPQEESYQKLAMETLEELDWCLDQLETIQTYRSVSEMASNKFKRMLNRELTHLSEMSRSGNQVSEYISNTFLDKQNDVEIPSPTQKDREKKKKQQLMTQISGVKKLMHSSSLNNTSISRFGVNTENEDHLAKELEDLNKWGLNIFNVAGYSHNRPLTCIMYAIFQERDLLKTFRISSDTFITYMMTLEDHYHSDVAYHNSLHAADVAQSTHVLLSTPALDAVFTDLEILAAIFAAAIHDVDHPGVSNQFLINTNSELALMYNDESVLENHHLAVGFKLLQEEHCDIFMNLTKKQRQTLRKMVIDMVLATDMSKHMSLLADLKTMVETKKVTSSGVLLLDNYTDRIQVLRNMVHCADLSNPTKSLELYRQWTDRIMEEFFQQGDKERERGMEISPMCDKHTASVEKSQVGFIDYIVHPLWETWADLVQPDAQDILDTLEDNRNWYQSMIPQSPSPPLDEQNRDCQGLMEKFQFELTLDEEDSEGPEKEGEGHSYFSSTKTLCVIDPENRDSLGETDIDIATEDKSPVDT
# In short: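 The readout is membrane depolarisation from a cAMP-sensing CNG channel, detected with a potential dye at ex 535/em 590. Cells were HEK293-derived (endogenous PDE-IV) at 1000 cells/well, titrated up to 22.9 uM final.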
# [5] = target: Dual specificity protein kinase CLK4 (Homo sapiens) (UniProt Q9HAZ1); assay: qHTS Assay for Inhibitors of CDC-like Kinase 4 (ADP-Glo Assay) (AID 1771); further: nearly all actives have a fitted effect of over 70% in size; further: potency means the concentration at half of the fitted maximal effect
# In short: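 Kinase reaction: Clk4 at 25 nM, RS repeat peptide substrate at 100 uM, ATP at 1 uM, 1 hr, room temperature. Product ADP detected as luciferase signal via ADP-Glo.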
# [6] = AP1 Signaling Pathway (AID 357; active means well fitted curve in either direction with a large enough effect, not every such curve was filed as active;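 further: ME-180 reporter cells stimulated with EGF at its EC50 level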); conditions: ME-180 AP-1-bla reporter, EGF-induced, beta-lactamase ratio, 5 h; at 7.69 µM (top of the series) unless noted
# In short: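 AP-1-bla ME-180 cells, Opti-MEM + 0.5% dialyzed FBS, plated overnight 37 °C. Cpd titration + EC50 EGF, 5 h 37 °C. CCF4 2.5 h RT; ex 405, em 460/530 ratio → %activity, AC50.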
# [7] = target: Cytochrome P450 2C19 (Homo sapiens) (UniProt P33261); assay: qHTS Assay for Inhibitors and Substrates of Cytochrome P450 2C19 (AID 899); further: potency means the concentration at half of the fitted maximal effect; nearly all actives have a fitted effect of over 60% in size
# Chain of Cytochrome P450 2C19 (Homo sapiens) (P33261 whole entry, looked up): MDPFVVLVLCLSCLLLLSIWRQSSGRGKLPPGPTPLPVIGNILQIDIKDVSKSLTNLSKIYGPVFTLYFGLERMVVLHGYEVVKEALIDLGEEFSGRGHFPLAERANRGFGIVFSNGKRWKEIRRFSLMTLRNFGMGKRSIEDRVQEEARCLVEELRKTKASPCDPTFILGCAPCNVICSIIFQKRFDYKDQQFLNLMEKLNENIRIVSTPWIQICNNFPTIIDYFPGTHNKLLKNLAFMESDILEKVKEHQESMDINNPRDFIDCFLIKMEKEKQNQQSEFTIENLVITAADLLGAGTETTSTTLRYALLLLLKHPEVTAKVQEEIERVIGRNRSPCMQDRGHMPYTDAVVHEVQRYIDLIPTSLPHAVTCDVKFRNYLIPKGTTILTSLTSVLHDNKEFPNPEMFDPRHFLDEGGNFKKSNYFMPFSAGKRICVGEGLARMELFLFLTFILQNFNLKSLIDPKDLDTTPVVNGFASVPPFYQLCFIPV
# In short: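 Human CYP2C19 (5nM) with Luciferin-H EGE at 10uM (its KM) in 50mM KPO4 was preincubated with compound for 10 min at 37C. NADPH regeneration started a 60 min 37C reaction. Luciferin was read by luminescence, normalized to 57uM ketoconazole.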
# [8] = qHTS Assay for Identification of Small Molecule Agonists for Hypoxia Response Element Signaling Pathway (AID 914; active means well fitted activation curve with a large enough effect in the signal ratio, with a control signal flat, not every such curve was filed as active; the % refers to the signal ratio; further: potency means the concentration at half of the fitted maximal effect); conditions: ME-180 (cervical carcinoma) HRE-bla reporter, beta-lactamase ratio, CoCl2, 17 h; activation: hits give high values
# In short: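 A beta-lactamase reporter under hypoxia response element control in ME-180 cells served as the system. Compound titrations plus EC50 CoCl2 ran 17 h at 37 degrees Celsius; AC50 values were fitted from %Activity.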
# [9] = target: Dual specificity protein kinase CLK4 (Homo sapiens) (UniProt Q9HAZ1); assay: qHTS Assay for Inhibitors of CDC-like Kinase 4 (ADP-FP Assay) (AID 1795); further: nearly all actives have a fitted effect of over 60% in size; further: potency means the concentration at half of the fitted maximal effect;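 on activity change, negative = inhibition: recombinant human CLK4 phosphorylating RS repeat peptide at 1 µM ATP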
# In short: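 Inhibition of ADP formation by 6.25 nM Clk4 is measured using 1 uM ATP and 100 uM RS repeat peptide over one hour. Produced ADP displaces a fluorescent tracer from antibody, lowering polarization.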
compound,measurement,setting,value
COc1cccc(-c2ccc3ncnc(NCc4ccc(OC)cc4OC)c3c2)c1,Potency,[1],2.51 µM (active)
same,outcome,[2],inactive
same,Potency,[3],35.5 µM (active)
Cn1cc(-c2nc3cnc(N4CCNCC4)nc3n(C3CC3)c2=O)c2ccccc21,Potency,[4],inactive
same,outcome,[2],inactive
same,Potency,[3],inactive
same,Potency,[5],inactive
CC(=O)NCCNc1nc(-c2cccc(C#N)c2)nc2ccccc12,"activity change, negative = inhibition",[6],2.77%
same,Potency,[4],inactive
same,Potency,[3],28.2 µM (active)
COc1cccc(-c2cncnc2NCCc2c[nH]c3ccc(OC)cc23)c1,Potency,[4],inactive
same,outcome,[2],inactive
same,Potency,[7],0.316 µM (active)
same,Potency,[3],20 µM (active)
COc1cccc(-c2ccc3ncnc(NCc4cnc(C)cn4)c3c2)c1,Potency,[4],inactive
same,Potency,[1],7.94 µM (active)
same,outcome,[2],inactive
same,activation,[8],-8.99%
same,Potency,[3],3.16 µM (active)
same,Potency,[9],1.41 µM (active)
O=c1c(-c2ccccc2)nc2cnc(N3CCOCC3)nc2n1CCc1ccccc1,outcome,[2],inactive
same,Potency,[8],3.16 µM (active)
same,Potency,[3],inactive
Clc1ccccc1-c1nc(-n2ccnc2)c2ccccc2n1,"activity change, negative = inhibition",[6],-5.23%
same,Potency,[1],0.501 µM (active)
same,outcome,[2],inactive
same,Potency,[7],7.94 µM (active)
same,Potency,[5],2.24 µM (active)
same,Potency,[9],1 µM (active)
COc1ccccc1CNc1ncncc1-c1ccccc1Cl,"activity change, negative = inhibition",[6],-2.69%
same,Potency,[4],inactive
same,Potency,[1],0.199 µM (active)
same,outcome,[2],inactive
same,Potency,[7],1.26 µM (active)
same,Potency,[5],inactive
same,Potency,[9],inactive
COc1ccc(-c2nc3cnc(N4CCOCC4)nc3n(-c3ccc(OC)cc3)c2=O)cc1,"activity change, negative = inhibition",[6],-5.89%
same,Potency,[4],inactive
same,Potency,[8],3.16 µM (active)
same,Potency,[5],inactive
same,Potency,[9],inactive
COc1cccc(-c2ccc3ncnc(Nc4ccccc4)c3c2)c1,outcome,[2],inactive
same,Potency,[7],0.501 µM (active)
same,Potency,[3],2 µM (active)
same,Potency,[9],0.282 µM (active)
CN(C)c1ccc(-c2nccc(Nc3ccc(F)cc3)n2)cc1,"activity change, negative = inhibition",[6],-4.1%
same,Potency,[4],inactive
same,outcome,[2],inactive
same,Potency,[7],3.16 µM (active)
same,Potency,[3],17.8 µM (active)
COc1ncc2nc(CCc3ccccc3)c(=O)n(-c3ccccc3)c2n1,"activity change, negative = inhibition",[6],-22.4%
same,Potency,[4],inactive
same,Potency,[3],inactive
same,Potency,[9],inactive
c1cn(-c2ncnc3ccc(-c4ccoc4)cc23)cn1,Potency,[4],inactive
same,outcome,[2],inactive
same,Potency,[3],0.141 µM (active)
same,Potency,[9],0.0708 µM (active)
COCCn1c(=O)c(-c2ccc(F)cc2)nc2cnc(Nc3cccc(OC)c3)nc21,"activity change, negative = inhibition",[6],-8.42%
same,Potency,[4],inactive
same,Potency,[3],inactive
same,Potency,[9],inactive
Cc1nc2cnc(OCc3ccccc3)nc2n(CCc2ccccc2)c1=O,"activity change, negative = inhibition",[6],2.1%
same,outcome,[2],inactive
same,Potency,[3],inactive
COc1ccccc1CNc1ncncc1-c1ccccc1C(F)(F)F,"activity change, negative = inhibition",[6],-7.72%
same,Potency,[4],inactive
same,Potency,[1],0.0794 µM (active)
same,outcome,[2],inactive
same,Potency,[7],1.58 µM (active)
same,Potency,[3],inactive
same,Potency,[9],inactive
COc1ccccc1CNc1ncnc2ccc(-c3ccc(C(=O)N(C)C)cc3)cc12,outcome,[2],inactive
same,Potency,[3],inactive
O=c1c(-c2ccccc2)nc2cnc(Oc3ccccc3)nc2n1C[C@H]1CCCO1,"activity change, negative = inhibition",[6],180%
same,Potency,[4],inactive
same,Potency,[3],inactive
CN(Cc1ccco1)c1cc(-c2ccc3c(c2)OCO3)ncn1,"activity change, negative = inhibition",[6],-0.29%
same,Potency,[1],3.98 µM (active)
same,outcome,[2],inactive
same,Potency,[3],2 µM (active)
same,Potency,[9],2.51 µM (active)
COc1ccc(CNc2ncncc2-c2ccccc2OC)c(OC)c1,"activity change, negative = inhibition",[6],-23.4%
same,Potency,[1],0.316 µM (active)
same,outcome,[2],inactive
same,Potency,[7],2 µM (active)
same,Potency,[5],inactive
same,Potency,[9],inactive
N#Cc1ccccc1-c1ccc2ncnc(NCc3cccnc3)c2c1,"activity change, negative = inhibition",[6],-14.7%
same,outcome,[2],inactive
same,Potency,[3],3.16 µM (active)
c1ccc2c(NCCN3CCOCC3)nc(-c3ccoc3)nc2c1,"activity change, negative = inhibition",[6],1.61%
same,outcome,[2],inactive
same,activation,[8],-2.73%
same,Potency,[5],inactive
same,Potency,[9],inactive
COc1ccc2[nH]cc(CCNc3ncnc4ccc(-c5ccoc5)cc34)c2c1,Potency,[4],inactive
same,Potency,[1],3.98 µM (active)
same,outcome,[2],inactive
same,Potency,[7],7.94 µM (active)
same,Potency,[3],0.794 µM (active)
same,Potency,[9],0.562 µM (active)
